The campaign covered roughly 360,000 compounds. About 2,900 (0.81%) were called active. For the sample, actives were picked, then their nearest neighbours and some compounds at random. Unmarked numbers belong to inactive results.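 The calls were made as follows: active = inhibition above the mean inhibition across every tested compound plus 3 SD (cut at about 22% in these data); inactive = the rest.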

This assay deals with Perilipin-5 (Homo sapiens) + 1-acylglycerol-3-phosphate O-acyltransferase ABHD5 (Homo sapiens) (UniProt Q00G26+Q8WTS1). Briefly: blockers of ABHD5 binding to perilipin-5 – cell lysate, split luciferase complementation, luminescence, primary screen (AID 602281).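 Also: 0% = DMSO only wells and the 100% control is not disclosed.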 Conditions: Split G. princeps luciferase complementation, 4 h, at 4 µM, stronger effect = higher value.
Sequence of Perilipin-5 (Homo sapiens) + 1-acylglycerol-3-phosphate O-acyltransferase ABHD5 (Homo sapiens) (Q00G26 whole entry, looked up): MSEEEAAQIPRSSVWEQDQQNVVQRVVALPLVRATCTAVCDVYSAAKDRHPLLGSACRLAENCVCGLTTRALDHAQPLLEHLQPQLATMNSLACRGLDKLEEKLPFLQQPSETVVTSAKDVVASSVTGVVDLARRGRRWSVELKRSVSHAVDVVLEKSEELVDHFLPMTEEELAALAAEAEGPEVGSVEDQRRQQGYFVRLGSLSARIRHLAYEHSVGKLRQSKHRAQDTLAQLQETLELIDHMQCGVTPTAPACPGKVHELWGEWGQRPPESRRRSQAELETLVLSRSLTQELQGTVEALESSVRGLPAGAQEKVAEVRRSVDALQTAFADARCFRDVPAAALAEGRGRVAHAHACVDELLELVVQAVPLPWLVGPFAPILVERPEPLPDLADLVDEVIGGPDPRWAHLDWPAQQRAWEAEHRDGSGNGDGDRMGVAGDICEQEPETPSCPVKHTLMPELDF
Sequence of Perilipin-5 (Homo sapiens) + 1-acylglycerol-3-phosphate O-acyltransferase ABHD5 (Homo sapiens) (Q8WTS1 whole entry, looked up): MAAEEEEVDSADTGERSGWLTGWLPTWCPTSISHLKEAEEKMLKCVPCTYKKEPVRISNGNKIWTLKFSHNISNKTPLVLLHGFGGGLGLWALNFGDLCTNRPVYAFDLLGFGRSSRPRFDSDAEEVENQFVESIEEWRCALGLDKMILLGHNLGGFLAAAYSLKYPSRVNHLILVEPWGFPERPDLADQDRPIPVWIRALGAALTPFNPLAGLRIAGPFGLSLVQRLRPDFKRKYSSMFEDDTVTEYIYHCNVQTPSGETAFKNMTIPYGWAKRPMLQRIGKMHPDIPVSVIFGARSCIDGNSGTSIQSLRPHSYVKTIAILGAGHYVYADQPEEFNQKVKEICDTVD
In the case of `Cc1ccc(Cn2c(C)c3cnn(CC(=O)N4CCC5(CC4)OCCO5)c(=O)c3c2C)cc1`, the inhibition (in general, the change of the read-out against control, counted positive when it falls) is 9.7%.

Regarding `O=c1[nH]c(=O)n(-c2ccc(F)cc2)c(O)c1C=NCCN1CCCCC1`, the inhibition is -4.1%.

`Cc1ccc(-c2cc(C(=O)N3CCC4(CC3)OCCO4)no2)cc1`: the inhibition is -2.79%.

`O=C(COC(=O)c1ccccc1)Nc1ccc(Cl)cc1C(=O)c1ccccc1`: the inhibition is 7.59%.

`CCc1nnc(NS(=O)(=O)c2ccc(N=Cc3c(O)n(-c4ccccc4)c(=O)[nH]c3=O)cc2)s1`: the inhibition is 24.9% (active).

As for `O=c1[nH]c(=O)n(CCc2ccc(F)cc2)c(O)c1/C=N/N1CCCCC1`, the inhibition is -2.89%.

On to `CCOC(=O)[C@]12Cc3cc(OC)ccc3[C@H]1N(C(C)C)C(=O)c1ccccc12`, for which the inhibition is 14.9%.

As to `CCC(=O)CC(c1ccc([N+](=O)[O-])cc1)c1c(O)c2ccccc2oc1=O` (stereo not given), the inhibition was 5.29%.

On to `CCN1CC2C3CCC(C)(O3)C2C1` (stereo not given), for which the inhibition was 4.06%.

Take `C=CCN1C(=O)NC(=O)/C(=C/c2ccc(OCC(=O)Nc3ccc(C)cc3)cc2)C1=O`: the inhibition is 15.7%.

On to `Cc1ccc(S(=O)(=O)N(C)c2ccc(C(=O)NCC3(N(C)C)CCCCC3)cc2)cc1`, for which the inhibition is 0.68%.

Turning to `C=CCN1C(=O)C2(C(C(=O)OCC)=C(N)Oc3c2c(=O)oc2ccccc32)c2ccccc21` (stereo not given), the inhibition is -7.25%.

In the case of `COc1ccc(N=Cc2c(O)n(C)c(=O)[nH]c2=O)cc1`, the inhibition was -7.01%.

Consider `Cc1ccc(C)c(NC2=NCCCS2)c1`, for which the inhibition is 7.47%.

For the compound `Cc1cccc(N2C(=O)NC(=O)/C(=C\c3cnn(-c4ccccc4)c3)C2=O)c1`, the inhibition was 55.1% (active).

For `CCc1cccc2c(C#N)cn(CC(=O)N3CCOCC3)c12`, the inhibition is 1.5%.

`CN(C)CC1Oc2ccccc2OC1(O)c1ccccc1` (stereo not given): the inhibition was 46.5% (active).

In the case of `COc1ccc(CN2C(=O)NC(=O)/C(=C\c3ccc(OC)c(OC)c3OC)C2=O)cc1`, the inhibition was 23.3% (active).

Turning to `CCOC(=O)[C@]12Cc3ccccc3[C@H]1N(C1CCCCC1)C(=O)c1cc(OC)ccc12`, the inhibition was 39.6% (active).

As for `CCOC(=O)CNC(=O)N1Cc2cc(N3CCCCC3)ccc2-n2nncc2C1`, the inhibition was 5.92%.

In the case of `CC(C)N(CC#CCC1(O)c2ccccc2-c2ccccc21)C(C)C`, the inhibition is 3.81%.

Turning to `COc1ccccc1N1CCN(C(CNC(=O)Oc2ccccc2)c2cccnc2)CC1` (stereo not given), the inhibition is 0.85%.

With `N#Cc1ccc(Cn2cc(C(=O)c3ccco3)c3ccccc32)cc1`, the inhibition is 5.75%.

`Cc1ccc(N2C(=O)NC(=O)C(CCc3ccncc3)(Cc3cccc(Cl)c3Cl)C2=O)cc1` (stereo not given): the inhibition is -2.62%.

`CC1CCC(N(C)C2CCN(C)CC2)CC1` (stereo not given): the inhibition was -5.21%.
